# Screening data (PubChem BioAssay)
# Only some compounds are listed: those with a hit (about 11% of all), similar ones and a draw of the others.
# Lmaj promast: inhibitors of Leishmania major promastigote growth | Leishmania major promastigotes, resazurin fluorescence viability | inhibition, % at 10 µM | 9% of 200,000 active; in the data active means inhibition above about 50%;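 further: promastigotes grown with compound for 44 hours at 28 °C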
# INS promoter inh: TRM-6 insulin promoter activity inhibition | TRM-6 cells (human fetal islet line), insulin promoter-eGFP reporter, imaging; reporter expression induced with tamoxifen | inhibition, % at 2 µM | 0.9% of 130,000 active | AID 1273;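 active means inhibition above the mean plus 3 SD, with well images judged a real hit on visual review, cut at about 60% in these data, passing the limit was not always enough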
# Ins promoter up: MIN6 insulin promoter up-regulation; MIN6 insulin promoter-GFP reporter, high-content imaging; stronger effect = higher value; z-score at 5 µM; 0.3% of 190,000 active;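 active means z-score above 3 at 5 µM with at least 500 cells counted in the well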
# WT yeast gro inh: growth inhibition of WT yeast, mitochondrial fusion screen; mitochondrial fusion phenotypic screen, WT strain; inhibition, % at 10 µM; 2.1% of 190,000 active; in the data active means inhibition above about 58%; tested in S. cerevisiae
# Autophagy HCS: alters autophagy in cells; MEF GFP-LC3 puncta imaging; test concentration mostly 10 µM; calls only at 10 µM (by protocol); 0.98% of 190,000 active; AID 463193;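 active means percentage of spot-positive cells more than 3 SD above its plate mean, without a fluorescence outlier flag or 80% toxicity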;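 further: spot-positive cell cutoff set from DMSO-treated cells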
# The depositor's hits bear a star; i = inactive; / = no result shown; + = active, no number.
SMILES,Lmaj promast,INS promoter inh,Ins promoter up,WT yeast gro inh,Autophagy HCS
CCOC(Cn1c(-c2ccc(OC)cc2)nc2ccccc21)OCC,64.5*,-15.4,/,-3.9,i
Cc1ccc(N=Cc2nc(/C=C/c3cccc([N+](=O)[O-])c3)oc2O)cc1,3.6,-38.6,0.84,-2.6,+
CCCC(=O)NC(c1ccc(OC)c(OC)c1)c1cc(Cl)c2cccnc2c1O (stereo unspecified),98.6*,/,-2.92,-1.5,i
Cc1ccc(S(=O)(=O)CCC(=O)Nc2cccc([N+](=O)[O-])c2)cc1,0.6,35.7,-0.28,-4.5,i
CC1CCCCC1NC(=O)/C(C#N)=C/c1ccc(F)c(F)c1 (stereo unspecified),96.4*,-40.0,0.2,19.7,i
Cc1nc(-c2cccc(NS(C)(=O)=O)c2)cs1,-7.5,/,/,-4.9,i
Cc1ccc(OC(=O)c2cccc(S(=O)(=O)N3CCCC3)c2)c(-n2nc3ccccc3n2)c1,27.2,6.9,-0.67,-9.6,i
CCOc1cc(S(=O)(=O)n2nc(C)cc2C)ccc1Br,10.8,/,-0.72,-6.8,i
COCC(C)n1c(SCC(=O)NNC(=O)c2ccccc2)nc2ccccc2c1=O (stereo unspecified),-4.8,/,/,-11.2,i
CCCC(=O)Nc1ccccc1NC(=O)c1ccc(OC(C)=O)cc1,-4.7,25.0,/,-36.7,i
CCn1c(N2CCN(C(=S)Nc3ccc(OC)cc3)CC2)nc2ccccc21,-2.2,/,-0.69,22.1,i
O=S(=O)(c1ccccc1)N1CCN=C1SCc1cccc(Cl)c1,22.0,25.0,-0.74,54.2,i
CCOC(=O)C1=NN(c2ccccc2)C(c2ccccc2)CC1=O (stereo unspecified),48.5,-61.1,/,2.6,i
CC(NC(=S)NCCc1ccccc1)C(c1cccs1)N1CCN(Cc2ccccc2)CC1 (stereo unspecified),97.5*,-14.3,-1.62,21.0,i
Cc1c(Cl)cccc1NC(=O)Cn1cc(C(F)(F)F)cc(Cl)c1=O,-4.0,29.4,0.31,4.0,i
Cc1ccc(OCC(=O)N2CCCCC2)c(Br)c1,0.1,-16.1,1.03,-2.1,i
O=C(O)/C=C/C(=O)Nc1ccccc1-c1ccccc1,-6.8,0.0,-0.09,-11.3,i
Cc1ccc(NC(=O)COC(=O)CN2C(=O)NC(C)(C)C2=O)cc1S(=O)(=O)N1CCOCC1,-2.1,78.6*,0.18,-24.9,i
O=C(O)c1cccc(-c2ccc(/C=N/NC(=O)C3COc4ccccc4O3)o2)c1 (stereo unspecified),-9.8,/,-0.16,7.6,i
Cc1[nH][nH]c(=O)c1C(c1c(C)[nH][nH]c1=O)c1cn(Cc2ccccc2Cl)c2ccccc12,28.0,14.7,-0.29,63.5*,i
CCCCSc1nc(C)cc(SCC(=O)N/N=C/c2cccc(OC)c2O)n1,98.7*,/,-1.04,16.7,i
OC(COCc1ccc(Cl)cc1)CN1CCc2ccccc2C1 (stereo unspecified),73.4*,37.5,/,-2.6,i
CCCCC(=O)Nc1ccc(NC(=S)NC(=O)c2cccs2)cc1OC,19.4,-6.5,0.1,4.1,i
O=C(CNC(=O)c1ccccc1)N/N=C/c1ccccc1Cl,31.0,-16.7,0.04,-2.2,i
CCn1c(=O)c(C(=O)CN2CCN(Cc3ccc4c(c3)OCO4)CC2)c(N)n(Cc2ccccc2)c1=O,28.8,26.7,-0.58,-14.7,i
SMILES,Lmaj promast,INS promoter inh,Ins promoter up,WT yeast gro inh,Autophagy HCS
O=C(NC(=S)Nc1ccc(N2CCOCC2)c(Cl)c1)c1cncc(Br)c1,82.4*,22.2,-0.08,41.5,i
Cc1cccc(-c2cc3nc(-c4ccccc4)cc(N4CCC5(CC4)OCCO5)n3n2)c1,47.2,50.0,-0.66,35.1,i
COC(=O)C1C(c2ccc(OC)c(OC)c2)NC(c2ccc(OC)c(OC)c2)C(C(=O)OC)S1(=O)=O (stereo unspecified),3.0,19.1,/,-3.0,i
COc1c(C)cc(C(=O)C2CCCN(Cc3cnc(N4CCOCC4)s3)C2)cc1C (stereo unspecified),99.8*,/,0.11,5.3,i
CC(=O)Nc1cccc(C(=O)/C=C/c2ccc(C)cc2)c1,100.0*,/,-0.31,43.2,i
Cc1ccc(SCCOCCN2CCc3ccccc3C2)cc1,92.2*,-66.7,-0.62,44.4,i
Cc1nn(C)cc1C(C(=O)NC1CCCCC1)N(C(=O)Cc1cccs1)c1ccc(F)cc1 (stereo unspecified),69.7*,-52.0,0.29,8.1,i
O=C(c1ccccc1)N1CCN(CC(O)COC2CCCCC2)CC1 (stereo unspecified),-2.8,/,-0.28,0.3,i
Cc1ccnc(SCc2cc(=O)c(OC(=O)c3ccc(Cl)c([N+](=O)[O-])c3)co2)n1,96.1*,-14.8,0.9,16.8,i
